The values below come from the supplement of paper PMC10849652.

The full data set covers some 7,900 targets. This sample favours those with a hit. About 0.6% of all pairs of compound and target were hits. Values without a mark were called inactive.

UniProt Q15642, sequence (Q15642 whole entry, looked up): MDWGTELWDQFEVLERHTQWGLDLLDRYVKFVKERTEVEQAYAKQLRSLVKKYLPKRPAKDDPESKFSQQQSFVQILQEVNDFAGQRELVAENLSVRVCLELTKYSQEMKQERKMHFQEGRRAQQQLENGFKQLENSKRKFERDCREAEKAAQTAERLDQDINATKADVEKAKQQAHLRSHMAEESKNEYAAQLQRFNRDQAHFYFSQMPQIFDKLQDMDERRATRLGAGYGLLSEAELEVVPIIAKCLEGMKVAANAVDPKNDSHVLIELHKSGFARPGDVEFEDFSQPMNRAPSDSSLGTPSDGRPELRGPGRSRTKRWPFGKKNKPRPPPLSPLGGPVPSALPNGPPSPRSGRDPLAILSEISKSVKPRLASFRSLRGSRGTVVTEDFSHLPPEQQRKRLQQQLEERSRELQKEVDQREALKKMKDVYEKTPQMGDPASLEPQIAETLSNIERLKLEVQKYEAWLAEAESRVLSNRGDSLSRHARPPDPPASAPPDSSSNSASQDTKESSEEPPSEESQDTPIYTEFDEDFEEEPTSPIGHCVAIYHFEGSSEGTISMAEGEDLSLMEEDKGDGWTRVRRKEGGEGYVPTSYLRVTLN
UniProt Q9H3M7, sequence (Q9H3M7 whole entry, looked up): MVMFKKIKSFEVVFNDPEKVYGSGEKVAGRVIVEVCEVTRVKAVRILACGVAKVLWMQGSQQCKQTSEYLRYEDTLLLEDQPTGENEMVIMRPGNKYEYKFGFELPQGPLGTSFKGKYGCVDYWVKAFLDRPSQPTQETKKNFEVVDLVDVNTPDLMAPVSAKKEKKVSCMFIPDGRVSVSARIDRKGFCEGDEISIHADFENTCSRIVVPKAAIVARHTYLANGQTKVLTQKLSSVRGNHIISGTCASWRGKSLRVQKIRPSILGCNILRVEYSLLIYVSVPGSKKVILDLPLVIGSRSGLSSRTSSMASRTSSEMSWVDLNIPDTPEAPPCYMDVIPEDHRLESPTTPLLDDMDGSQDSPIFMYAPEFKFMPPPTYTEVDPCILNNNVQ
UniProt Q9Y5L0, sequence (Q9Y5L0 whole entry, looked up): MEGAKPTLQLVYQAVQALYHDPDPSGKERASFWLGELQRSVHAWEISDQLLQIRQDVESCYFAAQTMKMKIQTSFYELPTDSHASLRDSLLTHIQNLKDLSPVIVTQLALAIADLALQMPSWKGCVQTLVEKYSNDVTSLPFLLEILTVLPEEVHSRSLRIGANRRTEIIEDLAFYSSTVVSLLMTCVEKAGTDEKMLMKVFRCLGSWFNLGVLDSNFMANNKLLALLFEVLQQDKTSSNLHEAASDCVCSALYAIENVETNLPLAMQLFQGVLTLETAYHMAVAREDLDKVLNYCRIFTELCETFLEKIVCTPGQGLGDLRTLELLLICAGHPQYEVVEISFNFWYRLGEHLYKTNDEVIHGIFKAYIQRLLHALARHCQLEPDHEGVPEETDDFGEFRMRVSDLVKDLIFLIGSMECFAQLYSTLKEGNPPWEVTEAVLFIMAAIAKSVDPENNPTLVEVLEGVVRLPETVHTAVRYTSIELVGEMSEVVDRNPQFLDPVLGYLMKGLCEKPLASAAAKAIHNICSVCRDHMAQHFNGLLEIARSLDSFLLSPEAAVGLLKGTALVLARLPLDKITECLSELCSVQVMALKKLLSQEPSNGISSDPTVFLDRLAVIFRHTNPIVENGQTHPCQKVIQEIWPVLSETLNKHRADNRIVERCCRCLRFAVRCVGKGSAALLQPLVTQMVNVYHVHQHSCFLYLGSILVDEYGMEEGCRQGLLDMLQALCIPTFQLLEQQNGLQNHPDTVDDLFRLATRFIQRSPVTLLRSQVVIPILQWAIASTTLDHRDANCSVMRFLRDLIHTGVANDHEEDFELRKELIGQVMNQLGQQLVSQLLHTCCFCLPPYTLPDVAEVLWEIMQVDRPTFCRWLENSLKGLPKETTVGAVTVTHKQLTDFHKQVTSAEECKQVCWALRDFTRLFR
UniProt Q7Z5K2, sequence (Q7Z5K2 whole entry, looked up): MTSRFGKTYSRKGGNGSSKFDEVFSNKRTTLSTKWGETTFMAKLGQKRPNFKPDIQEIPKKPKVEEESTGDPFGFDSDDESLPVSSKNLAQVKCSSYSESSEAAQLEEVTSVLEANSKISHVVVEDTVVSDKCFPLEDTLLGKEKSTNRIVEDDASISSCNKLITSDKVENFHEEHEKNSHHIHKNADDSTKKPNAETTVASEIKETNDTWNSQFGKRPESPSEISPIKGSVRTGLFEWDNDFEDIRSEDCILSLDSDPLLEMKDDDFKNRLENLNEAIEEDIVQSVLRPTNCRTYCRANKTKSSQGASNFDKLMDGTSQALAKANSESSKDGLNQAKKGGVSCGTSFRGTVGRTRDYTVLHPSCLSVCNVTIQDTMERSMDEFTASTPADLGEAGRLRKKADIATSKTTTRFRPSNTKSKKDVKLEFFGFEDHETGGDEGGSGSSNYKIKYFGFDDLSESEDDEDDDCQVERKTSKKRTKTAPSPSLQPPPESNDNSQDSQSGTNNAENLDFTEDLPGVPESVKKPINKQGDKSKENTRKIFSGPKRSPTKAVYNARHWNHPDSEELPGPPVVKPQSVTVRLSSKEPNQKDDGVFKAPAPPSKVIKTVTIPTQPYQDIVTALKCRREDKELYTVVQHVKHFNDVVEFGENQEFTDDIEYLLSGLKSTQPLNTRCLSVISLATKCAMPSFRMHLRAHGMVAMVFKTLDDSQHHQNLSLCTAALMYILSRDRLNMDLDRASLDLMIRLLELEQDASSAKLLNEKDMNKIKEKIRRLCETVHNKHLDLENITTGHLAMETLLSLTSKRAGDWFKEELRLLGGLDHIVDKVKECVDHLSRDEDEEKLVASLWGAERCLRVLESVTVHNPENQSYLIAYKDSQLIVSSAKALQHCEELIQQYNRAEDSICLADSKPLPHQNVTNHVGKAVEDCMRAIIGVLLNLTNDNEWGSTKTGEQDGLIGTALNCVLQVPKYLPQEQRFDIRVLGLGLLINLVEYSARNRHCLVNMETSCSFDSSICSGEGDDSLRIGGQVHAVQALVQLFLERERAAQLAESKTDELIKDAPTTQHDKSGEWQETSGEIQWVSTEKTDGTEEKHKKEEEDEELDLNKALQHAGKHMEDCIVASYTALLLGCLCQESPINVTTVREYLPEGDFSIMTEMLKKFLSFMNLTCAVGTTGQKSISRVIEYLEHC
UniProt Q8N1B4, sequence (Q8N1B4 whole entry, looked up): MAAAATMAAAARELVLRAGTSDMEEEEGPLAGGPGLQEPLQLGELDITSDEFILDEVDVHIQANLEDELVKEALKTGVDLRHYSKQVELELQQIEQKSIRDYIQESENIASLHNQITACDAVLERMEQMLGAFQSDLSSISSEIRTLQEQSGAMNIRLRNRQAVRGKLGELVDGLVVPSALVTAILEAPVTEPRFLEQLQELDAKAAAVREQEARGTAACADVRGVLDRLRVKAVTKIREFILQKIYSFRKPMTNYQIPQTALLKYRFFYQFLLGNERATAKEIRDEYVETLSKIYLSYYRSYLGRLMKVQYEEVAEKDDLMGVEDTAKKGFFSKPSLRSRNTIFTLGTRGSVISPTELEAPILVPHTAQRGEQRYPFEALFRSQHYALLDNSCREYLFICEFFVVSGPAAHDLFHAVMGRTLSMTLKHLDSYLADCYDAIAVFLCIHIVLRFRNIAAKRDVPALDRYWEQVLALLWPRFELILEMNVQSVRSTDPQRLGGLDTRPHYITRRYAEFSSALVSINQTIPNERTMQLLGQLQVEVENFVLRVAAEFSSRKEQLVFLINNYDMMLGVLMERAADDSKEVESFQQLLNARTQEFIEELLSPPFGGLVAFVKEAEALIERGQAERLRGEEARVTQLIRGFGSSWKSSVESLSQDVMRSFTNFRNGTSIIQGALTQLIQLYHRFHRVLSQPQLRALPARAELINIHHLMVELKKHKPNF
UniProt O14773, sequence (O14773 whole entry, looked up): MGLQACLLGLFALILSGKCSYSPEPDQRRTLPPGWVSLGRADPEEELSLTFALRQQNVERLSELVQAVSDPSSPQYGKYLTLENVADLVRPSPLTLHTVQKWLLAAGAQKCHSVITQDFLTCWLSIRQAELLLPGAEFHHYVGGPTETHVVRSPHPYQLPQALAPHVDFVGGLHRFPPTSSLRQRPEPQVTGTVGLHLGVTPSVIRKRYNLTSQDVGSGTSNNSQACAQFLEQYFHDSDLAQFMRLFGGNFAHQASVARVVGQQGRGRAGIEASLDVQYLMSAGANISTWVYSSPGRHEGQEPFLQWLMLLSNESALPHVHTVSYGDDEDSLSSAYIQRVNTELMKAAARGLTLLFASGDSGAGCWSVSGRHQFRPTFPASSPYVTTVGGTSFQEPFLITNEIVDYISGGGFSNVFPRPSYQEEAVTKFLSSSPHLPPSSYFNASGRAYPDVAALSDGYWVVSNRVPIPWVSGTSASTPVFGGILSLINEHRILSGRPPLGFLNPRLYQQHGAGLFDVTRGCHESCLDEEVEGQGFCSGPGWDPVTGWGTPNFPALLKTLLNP
UniProt P07951, sequence (P07951 whole entry, looked up): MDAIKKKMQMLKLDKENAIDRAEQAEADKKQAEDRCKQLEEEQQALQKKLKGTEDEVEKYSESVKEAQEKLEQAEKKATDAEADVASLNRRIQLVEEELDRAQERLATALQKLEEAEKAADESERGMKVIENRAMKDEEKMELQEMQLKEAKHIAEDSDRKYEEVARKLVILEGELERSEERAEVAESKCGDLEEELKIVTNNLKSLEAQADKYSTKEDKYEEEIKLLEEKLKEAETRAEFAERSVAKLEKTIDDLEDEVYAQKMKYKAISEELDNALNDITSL
UniProt Q9UK41, sequence (Q9UK41 whole entry, looked up): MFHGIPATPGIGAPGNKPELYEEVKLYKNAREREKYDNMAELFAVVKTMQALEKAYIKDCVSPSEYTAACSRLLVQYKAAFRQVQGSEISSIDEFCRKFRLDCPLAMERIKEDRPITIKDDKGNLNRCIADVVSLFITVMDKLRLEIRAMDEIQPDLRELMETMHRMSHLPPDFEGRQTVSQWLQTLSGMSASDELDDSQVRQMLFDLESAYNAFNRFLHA

Compound in this experiment: C[C@@H]1COCCN1C2=NC(=NC(=C2)C3(CC3)S(=O)(=O)C)C4=C5C=CNC5=CC=C4
Kind of experiment: log2 fold change, soluble protein after heating vs DMSO (PISA); higher = thermal stabilisation; K562 cells, 10 uM, 30 min; active = over 0.2 and 3.5 SD of the protein, either way, in both replicates (recomputed). The method in brief:
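Thermal stability values are relative to control samples and come from duplicates. They are expressed as log2 fold changes. For measurement, K562 cells (2×10^6 cells/mL) received 10 μM compound for 30 min, and aliquots were heated for 3 min over 48°C-58°C, pooled, and extracted at 4°C in PBS with 0.5% NP-40. Soluble protein, the supernatant after 21,000xg for 90 min, was quantified by TMTpro 16plex LC-MS/MS with equalised channel sums.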
Consider TMEM214 (UniProt Q6NUQ4), for which the log2 fold change was -0.043.

For the target WDR62 isoform 4 (UniProt O43379), the log2 fold change was 0.07. As for VPS11 (UniProt Q9H270), the log2 fold change was -0.039. As for WASHC2C, A0A096LPC5, the log2 fold change was 0.031. As to WNK1 isoform 7 (UniProt Q9H4A3), the log2 fold change was -0.027.

Consider VPS52 (UniProt Q8N1B4), for which the log2 fold change is -0.031. For TPM2 (UniProt P07951) the value was -0.167; for WASHC2A (UniProt Q641Q2), -0.033; for TRAPPC11 (UniProt Q7Z392), 0.051. Regarding WDHD1 (UniProt O75717), the log2 fold change is 0.098. Take TXNIP (UniProt Q9H3M7): the log2 fold change was -0.103.

Regarding VPS41 (UniProt P49754), the log2 fold change was -0.009.

As for TRIP10 (UniProt Q15642), the log2 fold change was -0.085. As to TRIP10 isoform 2 (UniProt Q15642), the log2 fold change is -0.007. Regarding USP48 isoform 8 (UniProt Q86UV5), the log2 fold change is 0.066. On to VPS8 (UniProt Q8N3P4), for which the log2 fold change was 0.016. As for TOM1L1 (UniProt O75674), the log2 fold change was 0.184. TMTC3 (UniProt Q6ZXV5): the log2 fold change is -0.052. Regarding TPP1 (UniProt O14773), the log2 fold change was 0.022. The value for VPS28 (UniProt Q9UK41) was 0.063; that for TMEM9 (UniProt Q9P0T7) was 0.029; that for TNPO3 (UniProt Q9Y5L0) was 0.025. In the case of WAPL isoform 3 (UniProt Q7Z5K2), the log2 fold change was 0.18.
